Only some compounds are listed: those with a hit (about 0.56% of all), similar ones and a draw of the others.
GALK inhibitor – qHTS Assay for Inhibitors of Human Galactokinase (GALK); Purified GALK, Kinase-Glo residual ATP luminescence; Potency, µM (doses to about 57.5 µM), for inactives: at the highest dose activity change, negative = inhibition, actives largely listed as inhibitors; 270,000 compounds, 0.007% hits; AID 1868, 2009; note: potency is the fitted concentration of half-maximal effect; % is set by controls: 0 for no effect and ±100 for the full control effect
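ATP-depletion format; final 35 uM ATP, 100 uM D-galactose, 5 nM enzyme; pH 8.0 HEPES/Mg2+ buffer; 60 min RT; luminescence read 10 min after detection reagent.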
CBFb RUNX1 block – qHTS Assay for Compounds Blocking the Interaction Between CBF-beta and RUNX1 for the Treatment of Acute Myeloid Leukemia. Runt-related transcription factor 1 (Homo sapiens) + Core-binding factor subunit beta …. AlphaScreen CBFb-His/RUNX1-biotin binding, biochemical. Potency, µM (doses to about 59.8 µM), for the others: at the highest dose activity, negative = inhibition, usual class: inhibitors. 230,000 tested, under 10 active. AID 1477, 2009; note: % of control where 0% means no effect
Target sequence (Q01196 whole entry, looked up): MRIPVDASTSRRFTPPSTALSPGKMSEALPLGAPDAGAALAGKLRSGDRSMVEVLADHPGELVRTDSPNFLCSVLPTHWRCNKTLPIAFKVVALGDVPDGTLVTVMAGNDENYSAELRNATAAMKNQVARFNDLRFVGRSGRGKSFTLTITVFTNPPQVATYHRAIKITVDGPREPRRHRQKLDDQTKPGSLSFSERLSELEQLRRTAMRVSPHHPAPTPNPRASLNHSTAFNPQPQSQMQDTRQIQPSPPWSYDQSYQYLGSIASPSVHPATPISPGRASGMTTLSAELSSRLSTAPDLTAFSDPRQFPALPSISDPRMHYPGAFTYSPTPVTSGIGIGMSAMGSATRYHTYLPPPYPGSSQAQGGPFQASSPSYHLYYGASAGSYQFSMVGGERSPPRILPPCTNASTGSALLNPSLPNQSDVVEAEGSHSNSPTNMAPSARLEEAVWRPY
Target sequence (Q13951 whole entry, looked up): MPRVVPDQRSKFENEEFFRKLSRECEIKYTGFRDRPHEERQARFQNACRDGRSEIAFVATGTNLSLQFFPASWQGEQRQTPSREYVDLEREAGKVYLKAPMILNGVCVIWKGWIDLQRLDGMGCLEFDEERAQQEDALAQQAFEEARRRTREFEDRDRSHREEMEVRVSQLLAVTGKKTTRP
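AlphaScreen binding: CBFb-His and RUNX1-biotin (30 nM each) preincubated 20 min, compound added for 15 min, then nickel and streptavidin beads for 90 min, all at room temperature. Disruption of the interaction by any mechanism counts as activity.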
PKM2 activator – qHTS Assay for Activators of Human Muscle isoform 2 Pyruvate Kinase. Pyruvate kinase PKM (Homo sapiens), P14618. purified PKM2, Kinase-Glo ATP luminescence, activation; response scale: 0% is enzyme alone, no compound. Potency, µM (series often up to 57.5 µM), without a hit: at the highest dose activation, actives largely listed as activators. 260,000 compounds, 0.34% hits; note: potency is the fitted concentration of half-maximal effect; % is set by controls: 0 for no effect and ±100 for the full control effect; nearly all actives have a fitted effect of over 55% in size
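Purified hPK-M2 (>95%) run at intermediate activity with 0.1 mM ADP and 0.5 mM PEP in 50 mM imidazole pH 7.2, KCl, MgCl2; 1 h room temperature. ATP formed read by Kinase-Glo luminescence; normalized to uninhibited and no-enzyme controls.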
Tb PFK block – qHTS Assay to Find Inhibitors of T. brucei phosphofructokinase; ATP-dependent 6-phosphofructokinase (Trypanosoma brucei brucei), O15648; T. brucei PFK, ADP-Glo luminescence; Potency, µM (doses to about 57.5 µM), without a hit: at the top dose activity, negative = inhibition, actives largely listed as inhibitors; 330,000 compounds, 0.17% hits;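 note: potency is the fitted concentration of half-maximal effect; 0% = uninhibited 1x PFK enzyme wells and -100% = no-enzyme wells; nearly all actives have a fitted effect of over 60% in size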
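Luminescent ADP detection (ADP-Glo, two-step: ATP depletion then ADP-to-ATP conversion for luciferase) reported PFK activity after 45 min room-temperature reaction of 1.25 nM enzyme with 0.5 mM F6P and 0.1 mM ATP at pH 8.0.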
KinaseGlo FLuc – Counterscreen for Luciferase (Kinase-Glo TM) Inhibition; Luciferin 4-monooxygenase (Photuris pensylvanica), Q27757; Kinase-Glo luciferase, ATP luminescence, 8 min; Potency, µM (titrated, usually from 38.3 µM), inactives show top-dose activity change, negative = inhibition, usual class: inhibitors; 200,000 compounds, 0.28% hits; AID 1379, 2008; note: potency is the fitted concentration of half-maximal effect; % is set by controls: 0 for no effect and ±100 for the full control effect; nearly all actives have a fitted effect of over 60% in size
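Compounds were added to a substrate mix at pH 7.2 (50 mM imidazole, 10 uM ATP, within the enzyme's linear range), followed by Kinase-Glo detection reagent; luminescence was measured after 8 minutes at ambient temperature.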
Numbers without * were called inactive; ? = inconclusive; · = not tested or not shown; [ ] = another dose, or the depositor's remark. Calls come from the whole dose curve; as a rule, active = well fitted curve in the direction sought with a large enough effect; inconclusive = small, poorly fitted or top-dose-only effect, or another doubt; inactive = no such curve, though single readings can be large; an effect the other way counts as inactive or inconclusive.

SMILES	GALK inhibitor	CBFb RUNX1 block	PKM2 activator	Tb PFK block	KinaseGlo FLuc
O=C(Nc1ccccc1)c1cn2ccccc2n1	·	8%	-18%	-2%	·
CCCCC/C=C\C/C=C\C=C\[C@@H](O)C/C=C\CCCC(=O)O	·	-3%	·	·	0%
COc1ccc(/C=C/C2=C[C@]3(C)C[C@]2(C)[C@H](c2ccc(OC)cc2)CC3=O)cc1	·	8%	·	·	-6%
O=C(CCOc1ccccc1)N1CCN(S(=O)(=O)c2cccs2)CC1	1%	2%	13µM*	-2%	-3%
COc1ccc(/C=N/Nc2nccnc2Cl)c(OC)c1	12%	5%	-49%	-11%	13µM*
CCOC(=O)c1c(-c2ccc(C)o2)csc1NC(=O)CSc1nnc(C)s1	0%	-9%	13µM*	-15%	-2%
O=c1oc2cc(S(=O)(=O)NCCCO)ccc2c2ccc(S(=O)(=O)NCCCO)cc12	5%	-1%	14µM*	0%	·
C[C@@]12CC[C@@H]3[C@H](CCC4=CC(=O)CC[C@]43C)[C@@H]1CC[C@@H]2C(=O)COS(=O)(=O)c1ccc(Br)cc1	·	·	·	·	-1%[7.66 µM]
CCOC(=O)OCC1OC(C#Cc2ccccc2)C=CC1OC(=O)OCC (stereo not given)	·	0%[13.1 µM]	·	·	·
O=C(/C=C\Nc1ccccc1Br)c1ccc2c(c1)OCO2	1%	-23%	-9%	-5%	10µM*
CN1CCN(C(=O)c2ccc(-n3c(=O)c(=O)[nH]c4ccccc43)cc2)CC1	·	·	·	·	-3%
O=Nc1ccc(Nc2ccccc2)cc1	·	-10%[21.7 µM]	·	·	·
COc1cc(OC)c(-c2c3cc(O)c(=O)cc-3oc3cc(O)c(O)cc23)cc1OC	2%	·	-8%	?	-12%
COc1ccc(C2Nc3ccccc3C(=O)N2Cc2ccccc2)cc1COc1ccccn1 (stereo not given)	2%	2%	27%	1%	-1%
CC(C)C1Oc2ccccc2N(CC(=O)N(Cc2ccccn2)CC2CCCO2)C1=O (stereo not given)	4%	-1%	-3%	-2%	-1%
Cc1cc(C)n2cc(CSc3nnnn3-c3ccccc3C)nc2n1	7%	3%	14µM*	-1%	-3%
CCCCn1c(SCC(=O)Nc2cc(C)on2)nc2c1c(=O)n(C)c(=O)n2C	2%	9%	20µM*	2%	1%
O=C(O)c1ccc(F)c(S(=O)(=O)Nc2cccc(F)c2)c1	·	·	·	·	-1%
COc1ccc(CC(=O)n2[nH]c(=O)ccc2=O)cc1OC	-1%	9%	8.9µM*	-25%	·
COc1ccc(C)cc1S(=O)(=O)NCC(c1cccnc1)N1CCc2ccccc2C1 (stereo not given)	4%	·	11µM*	1%	·
Cc1ccc(S(=O)(=O)N2CC=C(C(=O)NCc3ccccc3)CC2)cc1	·	3%[2.36 µM]	?	-8%	-4%
Cc1snc(S(=O)(=O)/C(C#N)=N/Nc2cccc(C(F)(F)F)c2)c1C#N	28µM*	-15%	8%	-3%	1%
N/N=C1/c2ccccc2N[C@H]1OC(=O)Nc1cccc(Cl)c1	·	·	·	·	-1%[7.66 µM]
Cc1nc2cc(-c3ccccc3)sc2c(=O)n1N	?	8%	-105%	-30%	2.2µM*
Cc1nn(-c2ccccc2)c(C)c1/C=N/Nc1nc2ccccc2[nH]1	2%	0%	-19%	-3%	10µM*
Cc1[nH]c2ccccc2c1C(=O)C(=O)N1CCCc2ccccc21	-2%	-2%	1%	0%	11%
Cc1nc2ccccc2n1Cc1ccccc1	3%	·	0%	0%	·
O=C(CSc1nnc(-c2ccc(O)cc2)o1)Nc1cccc(O)c1	-2%	·	7.9µM*	-1%	·
Cc1ccc(N=Cc2cccc(O)c2O)c(C)c1	-3%	?	13µM*	-25%	-15%
Cc1ccc(-n2[nH]c(C)c(C=Nc3cc(C)ccn3)c2=O)cc1	1%	-5%	-44%	-15%	-21%
